Here are results for 21 compounds from PubChem BioAssay (EPA / NIEHS).

Values joined by “and” are separate entries in the source; they are usually repeats but may differ in a detail not shown here. Identical values can stand only once. Records with an inconclusive call do not appear. Where a structure was tested more than once in an assay, its records may differ in their call. Active and inactive are the calls of the source. The calls were made as follows, unless noted: active = hit-call score of the fitted dose curve at least 0.9, where 1 is the maximum; inconclusive = response in the unintended direction; inactive = score below 0.9.

Assay [1] concerns the target human CYP1A2, CYP1A2 (gene 1544) (UniProt P05177). As to the kind of experiment: NVS_ADME_hCYP1A2: NovaScreen (NVS) CYP450-related Enzyme Activity (ADME) Assay for human CYP1A2 (AID 2283102).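 As to AC50: potency for inhibition since loss of fluorescence marks reduced CYP1A2 activity.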 In outline: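 Recombinant human CYP1A2 from insect cells, cell-free, fluorogenic substrate; read 0.5 h after dosing with loss of fluorescence signal indicating inhibition. Primary screen in duplicate at 10 uM, acetonitrile as negative control.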

Assay [2] has as its target rat CYP1A2, Cyp1a2 (gene 24297) (UniProt P04799). Briefly: NVS_ADME_rCYP1A2: NovaScreen (NVS) CYP450-related Enzyme Activity (ADME) Assay for rat CYP1A2 (AID 2283115). As to the method: NVS_ADME_rCYP1A2 is a biochemical, single-readout assay that uses extracted gene-proteins in a cell-free assay. Measurements were taken 1 hour after chemical dosing in a 96-well plate.NVS_ADME_rCYP1A2 is one of one assay component(s) measured or calculated from the NVS_ADME_rCYP1A2 assay. It is designed to make measurements of enzyme activity, a form of enzyme reporter, as detected with fluorescence intensity signals by Fluorescence technology.Data from the assay component NVS_ADME_rCYP1A2 was analyzed into 1 assay endpoint. This assay endpoint, NVS_ADME_rCYP1A2, was analyzed in the positive analysis fitting direction relative to Acetonitrile as the negative control and baseline of activity. Using a type of enzyme reporter, loss-of-signal activity can be used to understand changes in the enzymatic activity as they relate to the gene Cyp1a2. Furthermore, this assay endpoint can be referred to as a primary readout, because this assay has produced multiple assay endpoints where this one serves a enzymatic activity function. To generalize the intended target to other relatable targets, this assay endpoint is annotated to the cyp intended target family, where the subfamily is xenobiotic metabolism.
Binding assays used specific radioligands (tritiated, iodinated) with non-radioactive competitive displacement ligands in agonist or antagonist protocols (as indicated) and various reference compounds and inhibitors to titrate specific binding to receptors and transporters. Most enzyme assays (CYPs, kinases, phosphatases, proteases, HDACs) used recombinant protein and specific substrates (fluorescence mostly, some colorimetric and radioactive) and inhibitors, followed by a biochemical separation of substrate and product. All assays for the biochemical HTS were initially run in duplicate at a single concentration (10 uM for CYP450 assays and 25 uM for all others). […] Each assay was run with positive and negative controls, and concurrent controls on every plate. The follow-up (secondary) screen tested active chemical-pairs in concentration series, as well as a few additional assays not tested in the primary screen, some selected negative inactives, and several cases re-run in the concentration series for confirmatory purposes.

For assay [3], the target named is human CYP2C9, CYP2C9 (gene 1559) (UniProt P11712). As to the kind of experiment: NVS_ADME_hCYP2C9: NovaScreen (NVS) CYP450-related Enzyme Activity (ADME) Assay for human CYP2C9 (AID 2283108). In outline: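 Recombinant human CYP2C9 expressed in SF9 cells, fluorogenic substrate, fluorescence read 0.75 h after dosing. Chemicals first run in duplicate at 10 uM, with actives followed in concentration series; loss of signal versus acetonitrile baseline.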

Assay [4] has as its target human CYP2J2, CYP2J2 (gene 1573) (UniProt P51589). As to the kind of experiment: NVS_ADME_hCYP2J2: NovaScreen (NVS) CYP450-related Enzyme Activity (ADME) Assay for human CYP2J2 (AID 2283106). In outline: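 Cell-free assay of recombinant CYP2J2 with a fluorogenic substrate, read 1 h after dosing; loss of signal versus acetonitrile. Primary screen at 10 uM in duplicate, then concentration-response up to 20 uM for chemicals passing threshold (e.g., 30% inhibition).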

The subject of the next assay is rat CYP2B1, gene 24300. Briefly: NVS_ADME_rCYP2B1: NovaScreen (NVS) CYP450-related Enzyme Activity (ADME) Assay for rat CYP2B1 (AID 2283117). In outline:
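Recombinant rat CYP2B1 with fluorogenic substrate, read at 0.75 h. Primary screen in duplicate at 10 uM; compounds meeting threshold (e.g., 30% inhibition) re-run in concentration-response up to 20 uM. Fitted against acetonitrile control.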

Assay [5] deals with human CYP2C8, CYP2C8 (gene 1558) (UniProt P10632). As to the kind of experiment: NVS_ADME_hCYP2C8: NovaScreen (NVS) CYP450-related Enzyme Activity (ADME) Assay for human CYP2C8 (AID 2283104; active = hit-call score of the fitted dose curve at least 0.9, where 1 is the maximum; inactive = score below 0.9). The procedure, abridged: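 Recombinant human CYP2C8 with fluorogenic substrate, 0.5 h, fluorescence intensity; signal loss fitted versus acetonitrile. Screened in duplicate at 10 uM, then actives run in concentration-response up to 20 uM.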

Assay [6] deals with rat CYP2C11, Cyp2c11 (gene 29277) (UniProt P08683). As to the kind of experiment: NVS_ADME_rCYP2C11: NovaScreen (NVS) CYP450-related Enzyme Activity (ADME) Assay for rat CYP2C11 (AID 2283118). In outline:
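Cell-free recombinant rat enzyme with fluorescent substrate; readout 0.33 h after dosing, loss of signal versus acetonitrile control. Initial duplicate single-point at 10 uM; actives rerun in concentration series.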

Assay [7] deals with human CYP2B6, CYP2B6 (gene 1555) (UniProt P20813). Briefly: NVS_ADME_hCYP2B6: NovaScreen (NVS) CYP450-related Enzyme Activity (ADME) Assay for human CYP2B6 (AID 2283101). In outline: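 Recombinant protein, specific fluorescent substrate, read at 1 h post-dosing. Primary: single 10 uM, duplicate; follow-up: concentration series. Activity = signal loss vs acetonitrile baseline, with positive and negative controls on every plate.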

In assay [8] the target is human CYP2D6, CYP2D6 (gene 1565) (UniProt P10635). As to the kind of experiment: NVS_ADME_hCYP2D6: NovaScreen (NVS) CYP450-related Enzyme Activity (ADME) Assay for human CYP2D6 (AID 2283107). The procedure, abridged:
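Cell-free assay using recombinant human CYP2D6 expressed in insect cells, with a fluorogenic substrate read after 1 h. Primary screen in duplicate at 10 uM; actives followed up in concentration series. Loss of signal fitted relative to acetonitrile.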

Sequence of human CYP2B6, CYP2B6 (gene 1555) (P20813 whole entry, looked up): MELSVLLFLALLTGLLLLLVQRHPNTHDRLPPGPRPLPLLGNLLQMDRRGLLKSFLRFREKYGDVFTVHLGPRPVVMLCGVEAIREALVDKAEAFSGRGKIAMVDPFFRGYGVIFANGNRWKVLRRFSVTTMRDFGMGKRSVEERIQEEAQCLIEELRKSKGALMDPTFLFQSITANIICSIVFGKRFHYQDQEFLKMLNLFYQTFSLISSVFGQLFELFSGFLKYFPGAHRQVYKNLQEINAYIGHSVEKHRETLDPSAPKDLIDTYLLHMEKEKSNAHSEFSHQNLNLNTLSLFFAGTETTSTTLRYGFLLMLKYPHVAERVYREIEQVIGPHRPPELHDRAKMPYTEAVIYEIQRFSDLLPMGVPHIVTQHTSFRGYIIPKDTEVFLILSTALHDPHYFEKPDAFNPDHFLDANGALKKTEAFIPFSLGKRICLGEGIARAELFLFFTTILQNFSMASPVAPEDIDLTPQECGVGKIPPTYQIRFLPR
Sequence of human CYP2C8, CYP2C8 (gene 1558) (P10632 whole entry, looked up): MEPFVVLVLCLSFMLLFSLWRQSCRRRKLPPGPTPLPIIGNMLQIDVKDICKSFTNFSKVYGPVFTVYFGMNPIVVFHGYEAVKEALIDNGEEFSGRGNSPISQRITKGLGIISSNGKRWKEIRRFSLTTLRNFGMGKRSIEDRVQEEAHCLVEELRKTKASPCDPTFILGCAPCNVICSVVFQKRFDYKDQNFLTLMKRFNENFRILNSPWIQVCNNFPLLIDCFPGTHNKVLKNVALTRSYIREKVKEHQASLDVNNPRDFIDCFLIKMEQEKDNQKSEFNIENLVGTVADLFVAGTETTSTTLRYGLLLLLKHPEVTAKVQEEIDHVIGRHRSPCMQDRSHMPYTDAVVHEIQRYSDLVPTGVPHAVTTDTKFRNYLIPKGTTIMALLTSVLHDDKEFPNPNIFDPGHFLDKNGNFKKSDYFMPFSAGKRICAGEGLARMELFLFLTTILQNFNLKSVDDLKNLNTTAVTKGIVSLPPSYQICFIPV
Sequence of human CYP2D6, CYP2D6 (gene 1565) (P10635 whole entry, looked up): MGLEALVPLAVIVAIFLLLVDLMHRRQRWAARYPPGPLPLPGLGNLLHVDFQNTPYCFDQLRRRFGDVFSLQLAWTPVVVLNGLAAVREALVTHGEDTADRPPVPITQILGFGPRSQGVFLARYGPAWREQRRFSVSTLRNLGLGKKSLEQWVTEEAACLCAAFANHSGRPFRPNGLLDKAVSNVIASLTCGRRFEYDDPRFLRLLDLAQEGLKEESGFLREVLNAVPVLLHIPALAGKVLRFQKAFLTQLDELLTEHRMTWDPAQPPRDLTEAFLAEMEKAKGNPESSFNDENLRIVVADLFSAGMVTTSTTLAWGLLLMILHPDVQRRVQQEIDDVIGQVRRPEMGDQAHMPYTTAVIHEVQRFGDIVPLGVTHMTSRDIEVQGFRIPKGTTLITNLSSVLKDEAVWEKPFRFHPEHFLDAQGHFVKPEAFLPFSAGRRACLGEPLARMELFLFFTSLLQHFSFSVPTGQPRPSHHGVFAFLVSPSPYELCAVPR
Sequence of human CYP1A2, CYP1A2 (gene 1544) (P05177 whole entry, looked up): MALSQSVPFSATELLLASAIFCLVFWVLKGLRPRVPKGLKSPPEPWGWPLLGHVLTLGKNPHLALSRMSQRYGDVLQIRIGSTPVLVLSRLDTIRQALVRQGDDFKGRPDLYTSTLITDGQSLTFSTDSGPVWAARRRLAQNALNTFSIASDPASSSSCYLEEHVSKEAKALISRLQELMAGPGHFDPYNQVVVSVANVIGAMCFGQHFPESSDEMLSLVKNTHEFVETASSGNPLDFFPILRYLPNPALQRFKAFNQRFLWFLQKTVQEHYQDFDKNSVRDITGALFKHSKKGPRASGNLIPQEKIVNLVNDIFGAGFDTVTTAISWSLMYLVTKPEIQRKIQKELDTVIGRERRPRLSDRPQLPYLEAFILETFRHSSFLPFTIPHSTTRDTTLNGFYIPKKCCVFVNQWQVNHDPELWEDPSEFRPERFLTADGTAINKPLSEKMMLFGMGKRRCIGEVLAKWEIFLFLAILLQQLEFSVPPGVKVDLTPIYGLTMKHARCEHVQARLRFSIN
Sequence of human CYP2J2, CYP2J2 (gene 1573) (P51589 whole entry, looked up): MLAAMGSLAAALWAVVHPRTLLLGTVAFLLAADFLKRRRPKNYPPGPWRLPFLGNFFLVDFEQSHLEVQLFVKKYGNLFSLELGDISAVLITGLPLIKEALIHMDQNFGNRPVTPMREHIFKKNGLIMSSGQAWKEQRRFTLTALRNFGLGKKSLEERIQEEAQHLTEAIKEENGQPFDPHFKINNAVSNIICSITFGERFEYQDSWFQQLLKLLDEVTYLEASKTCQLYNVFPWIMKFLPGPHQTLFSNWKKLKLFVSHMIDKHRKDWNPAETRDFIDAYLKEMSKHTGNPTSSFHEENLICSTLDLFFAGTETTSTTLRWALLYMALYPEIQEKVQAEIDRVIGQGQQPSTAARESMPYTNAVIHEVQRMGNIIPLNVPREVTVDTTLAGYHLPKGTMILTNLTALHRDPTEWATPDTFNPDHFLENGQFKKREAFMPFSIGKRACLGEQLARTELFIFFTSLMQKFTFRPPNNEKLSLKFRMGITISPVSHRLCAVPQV
Sequence of rat CYP2C11, Cyp2c11 (gene 29277) (P08683 whole entry, looked up): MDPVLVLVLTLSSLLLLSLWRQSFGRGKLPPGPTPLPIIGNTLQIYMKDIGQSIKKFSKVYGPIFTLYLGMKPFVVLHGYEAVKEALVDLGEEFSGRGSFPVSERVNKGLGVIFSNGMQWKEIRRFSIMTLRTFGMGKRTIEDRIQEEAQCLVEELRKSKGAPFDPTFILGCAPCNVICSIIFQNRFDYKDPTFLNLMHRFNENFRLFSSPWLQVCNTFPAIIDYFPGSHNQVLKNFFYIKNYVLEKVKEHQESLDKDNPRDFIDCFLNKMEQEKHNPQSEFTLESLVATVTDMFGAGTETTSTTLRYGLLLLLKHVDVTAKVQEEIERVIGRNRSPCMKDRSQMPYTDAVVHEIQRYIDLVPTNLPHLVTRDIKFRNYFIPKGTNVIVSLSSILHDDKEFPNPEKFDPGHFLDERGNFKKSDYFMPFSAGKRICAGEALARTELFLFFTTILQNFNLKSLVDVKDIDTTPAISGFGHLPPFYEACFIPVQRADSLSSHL
Sequence of human CYP2C9, CYP2C9 (gene 1559) (P11712 whole entry, looked up): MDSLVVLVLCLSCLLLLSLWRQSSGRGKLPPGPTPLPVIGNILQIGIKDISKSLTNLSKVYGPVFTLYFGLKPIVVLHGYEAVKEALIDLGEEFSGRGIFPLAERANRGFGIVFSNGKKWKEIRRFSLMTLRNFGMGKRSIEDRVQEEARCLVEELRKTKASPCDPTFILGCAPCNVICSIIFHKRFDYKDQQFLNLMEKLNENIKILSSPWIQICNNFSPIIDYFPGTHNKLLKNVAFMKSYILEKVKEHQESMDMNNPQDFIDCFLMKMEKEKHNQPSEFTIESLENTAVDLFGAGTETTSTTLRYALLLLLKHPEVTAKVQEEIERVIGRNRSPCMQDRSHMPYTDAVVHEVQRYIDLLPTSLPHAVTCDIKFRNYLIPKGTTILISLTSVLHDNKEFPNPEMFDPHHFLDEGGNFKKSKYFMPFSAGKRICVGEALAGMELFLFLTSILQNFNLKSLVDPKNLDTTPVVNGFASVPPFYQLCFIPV
Sequence of rat CYP1A2, Cyp1a2 (gene 24297) (P04799 whole entry, looked up): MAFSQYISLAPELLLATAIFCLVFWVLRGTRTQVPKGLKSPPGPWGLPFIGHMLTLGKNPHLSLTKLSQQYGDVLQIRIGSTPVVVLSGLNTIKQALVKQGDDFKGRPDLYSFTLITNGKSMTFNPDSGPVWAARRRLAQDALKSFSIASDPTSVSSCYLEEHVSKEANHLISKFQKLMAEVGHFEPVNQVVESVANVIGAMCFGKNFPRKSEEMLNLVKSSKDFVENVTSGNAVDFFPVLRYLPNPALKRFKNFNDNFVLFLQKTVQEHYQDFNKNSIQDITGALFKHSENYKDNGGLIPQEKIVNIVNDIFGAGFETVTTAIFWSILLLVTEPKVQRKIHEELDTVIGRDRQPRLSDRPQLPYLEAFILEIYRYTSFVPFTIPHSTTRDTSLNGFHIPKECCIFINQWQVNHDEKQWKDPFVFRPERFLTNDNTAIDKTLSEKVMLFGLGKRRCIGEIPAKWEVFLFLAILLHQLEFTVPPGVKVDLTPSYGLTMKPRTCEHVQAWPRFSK

Usually AC50 stands for the midpoint of the concentration-response curve, whichever way the signal moves. Take `CC1=C(C(=O)Nc2ccccc2)SCCO1`: the AC50 in assay [1] is 6.47 µM (active). Also, the outcome in assay [2] was inactive.

With `COc1nc(C)nc(NC(=O)NS(=O)(=O)c2ccccc2CCC(F)(F)F)n1`, in assay [3], the call was inactive.

Regarding `O=C(Nc1ccccc1)Nc1ccnc(Cl)c1`, the AC50 was 2150 nM (active) in [4]; 2460 nM (active) in assay [3]; 6410 nM (active) with rat CYP2B1, gene 24300. Moreover, the compound was classed as inactive in assay [2].

Regarding `COP(=S)(OC)Oc1nc(Cl)c(Cl)cc1Cl`, the call in assay [1] and in [2] was inactive.

In the case of `Cc1ccc(-c2c(Cl)nc(C#N)n2S(=O)(=O)N(C)C)cc1`, the AC50 in assay [1] was 5.8 µM (active); in assay [5], 3900 nM (active); in [3] it was 4540 nM (active); in assay [6], 6130 nM (active). In assay [2], the outcome was inactive.

In the case of `CNC(=S)S`, the call in [1] and in assay [3] was inactive.

As for `Fc1ccc(Oc2ccnc3cc(Cl)cc(Cl)c23)cc1`, the AC50 in [1] is 7.42 µM (active); in assay [6], 15600 nM (active).

Regarding `C=CC1(C)OC(=O)N(c2cc(Cl)cc(Cl)c2)C1=O` (centres undefined), the AC50 in [7] was 6.73 µM (active) and 5.83 µM (active). In addition, the compound was classed as inactive in assay [1].

Regarding `CCOC(=O)C(Cl)Cc1cc(-n2nc(C)n(C(F)F)c2=O)c(F)cc1Cl` (centres undefined), in assay [1], the compound was classed as inactive.

As to `CCCCOC(=O)c1ccccc1C(=O)OCCCC`, the AC50 in assay [1] is 7.03 µM (active) and 7.88 µM (active); in the assay on rat CYP2B1, gene 24300, 2310 nM (active). Further, the outcome in [5] is “inactive”; with rat CYP2B1, gene 24300, “inactive”.

Turning to `C=CCC1=C(C)[C@@H](OC(=O)[C@@H]2[C@@H](C=C(C)C)C2(C)C)CC1=O`, the AC50 is 10000 nM (active) in assay [8] and 5730 nM (active) in assay [3].

As for `N#Cc1nn(-c2c(Cl)cc(C(F)(F)F)cc2Cl)c(N)c1S(=O)C(F)(F)F` (centres undefined), the AC50 in [3] was 1140 nM (active).

In the case of `CCNc1nc(Cl)nc(NCC)n1`, the AC50 in assay [4] is 200 nM (active).

Turning to `CC1COC(Cn2cncn2)(c2ccc(Oc3ccc(Cl)cc3)cc2Cl)O1` (centres undefined), the AC50 in assay [7] is 1.71 µM (active); in assay [5], 2740 nM (active); in assay [4], 438 nM (active); in assay [3], 1340 nM (active); in the assay on rat CYP2B1, gene 24300 it was 552 nM (active); in assay [6], 1730 nM (active).

For the compound `CCCCC(CC)COC(=O)c1ccccc1C(=O)OCC(CC)CCCC` (centres undefined), in assay [3], the result was inactive.

As for `CCCN(CCC)c1c([N+](=O)[O-])cc(S(N)(=O)=O)cc1[N+](=O)[O-]`, the compound was called inactive in [7] and in [6]. For the same compound, the AC50 in assay [5] is 4890 nM (active); with rat CYP2B1, gene 24300, 7630 nM (active).

`CON(C)C(=O)Nc1ccc(Cl)c(Cl)c1`: the result in [2] was inactive.

For `CCNc1nc(Cl)nc(NC(C)C)n1`, the concentration at half-maximal activity (AC50) in assay [1] was 14.8 µM (active) and 9.2 µM (active). For the same compound, the compound was classed as inactive in the assay on rat CYP2B1, gene 24300.

On to `CO/C=C(/C(=O)OC)c1ccccc1Oc1cc(Oc2ccccc2C#N)ncn1`, for which the compound was classed as inactive in assay [3]. For the same compound, the AC50 in assay [6] was 2810 nM (active).

Turning to `COc1nc(C)nc(NC(=O)NS(=O)(=O)c2ccccc2Cl)n1`, in assay [8], the result was inactive.

For the compound `CCOC(=O)CC(SP(=S)(OC)OC)C(=O)OCC` (centres undefined), the half-maximal activity concentration (AC50) in assay [7] is 0.899 µM (active); in assay [1], 0.837 µM (active); in [4], 369 nM (active); in assay [8], 4680 nM (active); in [3], 752 nM (active); with rat CYP2B1, gene 24300 it was 3830 nM (active). Also, the concentration at half-maximal activity (AC50) in [6] is 399 nM (active). Also, the call in assay [5] was inactive.
